Records with an inconclusive call do not appear. A number with no mark means an inactive call. Active and inactive are the calls of the source. Calls come from the whole dose curve; as a rule, active = well fitted curve in the direction sought with a large enough effect; inconclusive = small, poorly fitted or top-dose-only effect, or another doubt; inactive = no such curve, though single readings can be large; an effect the other way counts as inactive or inconclusive.

The nature of assay [1]: qHTS of pediatric cancer cell lines to identify multiple opportunities for drug repurposing: Primary screen for Saos-2 cells (AID 1347097). For activity change, negative = cytotoxic: % is set by controls: 0 for no effect and ±100 for the full control effect. Note: nearly all actives have a fitted effect of over 40% in size. The method, boiled down:
(§1)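 Readout: CellTiter-Glo luminescence, 48 h treatment. Controls DMSO (neutral) and bortezomib 2.3 µM final (positive). Potency and efficacy taken from primary-screen concentration-response curves.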

Assay [2] is described as follows: qHTS of pediatric cancer cell lines to identify multiple opportunities for drug repurposing: Primary screen for NB1643 cells (AID 1347099).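 For activity change, negative = cytotoxic: plate controls were DMSO neutral control for no effect and bortezomib positive control for full effect.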 Note: nearly all actives have a fitted effect of over 50% in size. The essentials: as §1
On the technique in general: In qHTS, concentration-response curves come from the screen itself.

The nature of assay [3]: qHTS of pediatric cancer cell lines to identify multiple opportunities for drug repurposing: Primary screen for BT-12 cells (AID 1347101).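 For activity change, negative = cytotoxic: plate controls were DMSO for no effect and bortezomib positive control for full effect.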 Note: nearly all actives have a fitted effect of over 25% in size. The essentials:
(§2)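 Cells (500-1,000/well) rested 5 h, then received compounds for 48 h; metabolically active cells were measured by CellTiter-Glo luminescence. Final concentrations spanned up to 46 µM (MIPE, 11-point) or 0.59 nM-46 µM (NPC, 8-point) in primary screens, 11-point in follow-ups.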

Assay [4] can be described thus: qHTS of pediatric cancer cell lines to identify multiple opportunities for drug repurposing: Primary screen for Rh18 cells (AID 1347102). For activity change, negative = cytotoxic: % is set by controls: 0 for no effect and ±100 for the full control effect. Note: nearly all actives have a fitted effect of over 65% in size. The method, boiled down: (§3)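 Cells (500-1,000/well) in growth media were settled 5 h at 37 degrees C, then given compounds for 48 h. Viability was read as CellTiter-Glo luminescence. Primary runs used MIPE at 11 points (0.78 nM-46 µM) and NPC at 8 points (0.59 nM-46 µM); follow-ups used 11 points.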

Assay [5] in a line: qHTS of pediatric cancer cell lines to identify multiple opportunities for drug repurposing: Primary screen for OHS-50 cells (AID 1347103).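 For activity change, negative = cytotoxic: plate controls were DMSO neutral control for no effect and bortezomib positive control for full effect.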 Note: nearly all actives have a fitted effect of over 40% in size. The essentials:
as §2

Assay [6] in a line: qHTS of pediatric cancer cell lines to identify multiple opportunities for drug repurposing: Primary screen for RD cells (AID 1347104).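 For activity change, negative = cytotoxic: plate controls were DMSO for no effect and bortezomib for full effect.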 Note: nearly all actives have a fitted effect of over 55% in size. The method, boiled down:
as §1

Assay [7] in a line: qHTS of pediatric cancer cell lines to identify multiple opportunities for drug repurposing: Primary screen for LAN-5 cells (AID 1347100).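 For activity change, negative = cytotoxic: plate controls were DMSO neutral control for no effect and bortezomib positive control for full effect.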 The method, boiled down:
as §3

The nature of assay [8]: qHTS of pediatric cancer cell lines to identify multiple opportunities for drug repurposing: Primary screen for MG 63 (6-TG R) cells (AID 1347105). For activity change, negative = cytotoxic: % is set by controls: 0 for no effect and ±100 for the full control effect. Note: nearly all actives have a fitted effect of over 50% in size. The method, boiled down: as §1
The nature of assay [9]: qHTS of pediatric cancer cell lines to identify multiple opportunities for drug repurposing: Primary screen for SK-N-SH cells (AID 1347098). For activity change, negative = cytotoxic: % is set by controls: 0 for no effect and ±100 for the full control effect. Note: nearly all actives have a fitted effect of over 65% in size. The essentials: as §2
Potency is the fitted concentration of half-maximal effect.

Turning to `CCCNC(=O)Nc1ccc(Oc2ncnc3cc(OC)c(OC)cc23)cc1Cl`, the Potency entry in [1], in [2], in assay [3], in assay [4], in assay [5] and in assay [6] was “inactive” throughout.

`C[C@@H]1COC(Nc2ccc3ncnc(Nc4ccc(OCc5nccs5)c(Cl)c4)c3c2)=N1`: the Potency in assay [1] is 29.6 µM (active); in [2], 4.69 µM (active); in assay [3] it was 24.3 µM (active); in assay [5], 21.7 µM (active); in [6] it was 14.8 µM (active).

With `COc1cc2c(cc1-c1c(C)noc1C)ncc1[nH]c(=O)n([C@H](C)c3ccccn3)c12`, the Potency in assay [2] was 11.8 µM (active); in assay [7] it was 5.9 µM (active); in [3], 19.3 µM (active); in assay [4], 5.9 µM (active); in assay [5] it was 0.485 µM (active); in [6] it was 4.69 µM (active). For the same molecule, the Potency in [8] is 1.87 µM (active).

On to `CCNC(=O)Nc1ccc2ncc(Nc3ccc(C)cc3)nc2n1`, for which the Potency in assay [1] is 18.7 µM (active); in assay [5], 24.3 µM (active).

Take `Cc1cn2c(-c3cn[nH]c3)cnc2c(Nc2ccc(C(=O)N3CCNCC3)cc2F)n1`: the Potency in assay [9] was 24.1 µM (active); in assay [2], 18.7 µM (active); in assay [7], 16.6 µM (active); in assay [4], 16.6 µM (active); in assay [6], 16.6 µM (active).

On to `C[C@@H]1CN(CC(=O)Nc2ccc3c(c2)Cc2cccc(-c4cc(=O)cc(N5CCOCC5)o4)c2S3)C[C@H](C)O1`, for which the Potency is 10.5 µM (active) in assay [1], 18.7 µM (active) in assay [7], 18.7 µM (active) in assay [4] and 21.7 µM (active) in assay [5].

Consider `CC(C)=CCCC(C)=CCCC(C)=CCSc1ccccc1C(=O)O`, for which the Potency was 3.72 µM (active) in [1], 11.8 µM (active) in [4], 1.53 µM (active) in assay [5] and 3.72 µM (active) in [8]. In addition, the Potency entry in assay [2] was “inactive”.

Consider `C=C1C(=CC=C2CCCC3(C)[C@@H]([C@H](C)C=CC=CC(O)(CC)CC)CC[C@@H]23)C[C@@H](O)C[C@@H]1O` (some centres not stated), for which the Potency was 14.8 µM (active) in assay [2], 14.8 µM (active) in assay [7] and 26.4 µM (active) in [6]. For the same molecule, the Potency result in assay [4] and in assay [8] was “inactive” in each case.

As to `CN[C@H]1CCc2cc(OC)c(OC)c(OC)c2-c2ccc(OC)c(=O)cc21`, the Potency was 0.0037 µM (active) in assay [1], 0.0023 µM (active) in [7], 0.0039 µM (active) in assay [3] and 0.0015 µM (active) in assay [5]. For the same molecule, the Potency result in assay [8] is “inactive”.

On to `COc1ccc(CC2c3cc(OC)c(OC)cc3CC[N+]2(C)CCC(=O)OCCCCCOC(=O)CC[N+]2(C)CCc3cc(OC)c(OC)cc3C2Cc2ccc(OC)c(OC)c2)cc1OC` (configuration not stated), for which the activity change, negative = cytotoxic in assay [1] was 4.71% [at 9.22 µM]; in [2], 1.38% [at 9.22 µM]; in assay [3], 7.29% [at 11.5 µM]; in assay [4] it was -3.1% [at 9.22 µM]; in assay [5] it was 9.58% [at 11.5 µM]; in assay [6] it was 4.63% [at 9.22 µM]. The activity change, negative = cytotoxic in assay [8] is 0.923% [at 9.22 µM].

`COc1ccc(F)c(F)c1C(=O)c1cnc(NC2CCN(S(C)(=O)=O)CC2)nc1N`: the Potency in assay [1] was 2.35 µM (active); in assay [6], 5.26 µM (active).

Consider `Cc1ccc(CN2CCNCC2)cc1NC(=O)CNc1ccc(F)c(F)c1`, for which the Potency entry in [2], in [7], in [3], in [6] and in [8] was “inactive” in each case.

In the case of `Cc1c(NC(=O)OC[C@@H]2COCCN2)cn2ncnc(Nc3ccc4c(cnn4Cc4cccc(F)c4)c3)c12`, the Potency in assay [7] is 20.9 µM (active); in [3] it was 24.3 µM (active); in [8] it was 0.187 µM (active).

`CC(=O)Nc1sc2c(c1-c1nc3ccccc3s1)CNC2`: the Potency in assay [9] was 1.21 µM (active); in assay [2], 5.26 µM (active); in assay [7], 10.5 µM (active); in assay [5] it was 24.3 µM (active).

With `C[C@@H](Oc1cc(-n2cnc3ccc(CN4CCN(C)CC4)cc32)sc1C(N)=O)c1ccccc1C(F)(F)F`, the Potency was 0.108 µM (active) in assay [9], 0.0235 µM (active) in assay [2], 20.9 µM (active) in assay [4] and 0.0968 µM (active) in [5].

In the case of `C[C@]1(CO)CN(c2cc(C(=O)Nc3ccc4c(c3)-c3c(c(C(N)=O)nn3-c3ccc(F)cc3)CC4)c(Cl)cn2)C[C@@]1(C)CO`, the Potency was 16.6 µM (active) in [1], 5.9 µM (active) in [2], 18.7 µM (active) in [4] and 10.9 µM (active) in [5].

In the case of `NC(=O)c1cccc2cn(-c3ccc([C@@H]4CCCNC4)cc3)nc12`, the Potency result in assay [9], in assay [3], in [4] and in assay [8] was “inactive” in each case. Also, the Potency in assay [2] is 20.9 µM (active); in [7], 11.8 µM (active).

For the molecule `Cc1ccc2nc(NC(=O)CSc3nc4c(c(=O)n3-c3ccccc3)SCC4)sc2c1`, the Potency in [1] was 14.8 µM (active); in [7] it was 14.8 µM (active); in assay [3] it was 5.44 µM (active).

For the molecule `CCN(CC)CCCCNc1ncc2cc(-c3cc(OC)cc(OC)c3)c(NC(=O)NC(C)(C)C)nc2n1`, the Potency in assay [9] is 6.81 µM (active); in assay [7], 18.7 µM (active); in assay [3], 24.3 µM (active); in assay [4], 13.2 µM (active); in assay [5] it was 24.3 µM (active); in [6], 16.6 µM (active). Besides, the Potency result in assay [2] was “inactive”.

Turning to `CC=CC1=C(C(=O)O)N2C(=O)[C@H](NC(=O)[C@H](N)c3ccc(O)cc3)[C@@H]2SC1`, the Potency in [9] was 19.2 µM (active); in assay [2], 20.9 µM (active). Moreover, the Potency result in assay [4], in [6] and in assay [8] was “inactive” in each case.

Take `COc1cc2c(Nc3ccc(NC(=O)c4ccccc4)cc3)ncnc2cc1OCCCN1CCOCC1`: the results for the Potency in assay [2], in [7] and in assay [6] were 26.4 µM (active), 0.743 µM (active) and 33.2 µM (active), respectively.

The values are drawn from PubChem BioAssay (NCATS).
